Reference: paper PMC5913336, “True equilibrium measurement of transcription factor-DNA binding affinities using automated polarization microscopy”

Target: T1, Hb (Drosophila melanogaster, UniProt P05084 225-364)
T1 sequence: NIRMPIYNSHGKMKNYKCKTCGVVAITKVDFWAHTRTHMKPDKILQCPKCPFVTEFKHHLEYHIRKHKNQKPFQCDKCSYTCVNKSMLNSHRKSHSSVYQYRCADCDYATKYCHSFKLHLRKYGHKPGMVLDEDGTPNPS
Assay: FP; 33 mM phosphate pH 7.0, 90 mM NaCl, 0.01% Tween 20, 0.1 mM DTT, 0.5% agarose; room temperature
Settings: tags: N-GST (pGEX-6P-1, kept); dsDNA, one strand shown

| Sequence | binding signal |
| --- | --- |
| AGTTTGTTAGGC | 11.9 Kd / Kd of best base at the position |
| ATTTTTTTAGGC | 1.03 Kd / Kd of best base at the position |
| AGTTTTTTAGCC | 1.11 Kd / Kd of best base at the position |
| AGTTTCTTAGGC | 9.31 Kd / Kd of best base at the position |
| AGTTTTTTGGGC | 6.22 Kd / Kd of best base at the position |

Target: T2, Hkb (Drosophila melanogaster, UniProt Q9VN10 181-296)
T2 sequence: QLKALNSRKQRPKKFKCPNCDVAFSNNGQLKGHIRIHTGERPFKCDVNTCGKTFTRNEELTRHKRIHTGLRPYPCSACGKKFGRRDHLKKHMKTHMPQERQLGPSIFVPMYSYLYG
Assay: as above
Settings: tags: N-GST (pGEX-6P-1, kept); dsDNA, one strand shown

| Sequence | binding signal | Kd |
| --- | --- | --- |
| AATGGGCGTGAT | 1.81 Kd / Kd of best base at the position | – |
| AAGGCGCGTGAT | 108 Kd / Kd of best base at the position | – |
| AAGCGGCGTGAT | 121 Kd / Kd of best base at the position | – |
| AAGGGGAGTGAT | 103 Kd / Kd of best base at the position | – |
| AAGGGGCGGGAT | 85.9 Kd / Kd of best base at the position | – |
| AAGGGGCGTGTT | 150 Kd / Kd of best base at the position | – |
| ACGGGGCGTGAT | 2.33 Kd / Kd of best base at the position | – |
| AGGGGGCGTGAT | 5.34 Kd / Kd of best base at the position | – |
| AAGGGGCTTGAT | 235 Kd / Kd of best base at the position | – |
| CAGGGGCGTGAT | 6.48 Kd / Kd of best base at the position | – |
| AAGGGGCGTGAC | 1.18 Kd / Kd of best base at the position | – |
| AAGGAGCGTGAT | 52 Kd / Kd of best base at the position | – |
| AAGAGGCGTGAT | 8.29 Kd / Kd of best base at the position | – |
| AAGGGGCGTAAT | 130 Kd / Kd of best base at the position | – |
| AAGGGGGGTGAT | 55.1 Kd / Kd of best base at the position | – |
| AAGGGGCGTGCT | 119 Kd / Kd of best base at the position | – |
| AAGGGGCGTTAT | 124 Kd / Kd of best base at the position | – |
| AAGGGGCATGAT | 318 Kd / Kd of best base at the position | – |

| Sequence | binding signal | Kd |
| --- | --- | --- |
| TAGGGGCGTGAT | 2.68 Kd / Kd of best base at the position | – |
| AAGTGGCGTGAT | 155 Kd / Kd of best base at the position | – |
| AAGGGGCGTCAT | 134 Kd / Kd of best base at the position | – |
| AAGGGACGTGAT | 86.7 Kd / Kd of best base at the position | – |
| ATGGGGCGTGAT | 2.01 Kd / Kd of best base at the position | – |
| AAGGGTCGTGAT | 116 Kd / Kd of best base at the position | – |
| AAGGGGTGTGAT | 277 Kd / Kd of best base at the position | – |
| AAGGGGCGTGAT | – | ~2.3 nM |
| AACGGGCGTGAT | 16.2 Kd / Kd of best base at the position | – |
| AAGGTGCGTGAT | 62.2 Kd / Kd of best base at the position | – |
| AAGGGGCGAGAT | 75.8 Kd / Kd of best base at the position | – |
| AAAGGGCGTGAT | 3.42 Kd / Kd of best base at the position | – |
| AAGGGGCGTGAG | 1.09 Kd / Kd of best base at the position | – |
| AAGGGGCGCGAT | 170 Kd / Kd of best base at the position | – |
| AAGGGGCCTGAT | 164 Kd / Kd of best base at the position | – |
| GAGGGGCGTGAT | 3 Kd / Kd of best base at the position | – |
| AAGGGCCGTGAT | 107 Kd / Kd of best base at the position | – |
